In PubChem BioAssay (Tox21):
Inconclusive results are not listed. The source made the active and inactive calls. Calls follow the shape of the dose curve; as a rule, active = well fitted curve in the direction sought with a large enough effect in the repeat runs; inconclusive = weak or mixed curves; inactive = no such curve, though single readings can be large; an effect the other way counts as inactive or inconclusive.

Tests used:
[1] = Human pregnane X receptor (PXR) small molecule agonists, qHTS cell viability counter screen (AID 1346977); details: PXR-Luc HepG2 viability, CellTiter-Fluor, 24 h; series mostly up to 92.4 µM; also: nearly all actives have a fitted effect of over 50% in size; also: potency is read from the fitted curve at half-maximal effect
In short: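 PXR-Luc HepG2 cells (2,000/well, 5% charcoal-stripped FBS) preincubated 5 hr, then exposed to compounds 24 hr at 37 C. Viability read in the same wells by CellTiter-Fluor fluorescence, reagent added at 23 hr, 1 hr incubation.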

[2] = Caspase-3/7 induction in CHO-K1 cells by small molecules, qHTS cell viability counter screen (AID 1346979); details: CellTiter-Fluor fluorescence, 17 h; series mostly up to 92.4 µM; also: nearly all actives have a fitted effect of over 35% in size; also: potency is read from the fitted curve at half-maximal effect
In short: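 Wild-type CHO-K1 cells (1,500/well) treated with compound after 5 h plating; after 16 h at 37C, viability read as CellTiter-Fluor fluorescence following 1 h reagent incubation, in the same wells as the caspase read.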

[3] = Caspase-3/7 induction in CHO-K1 cells by small molecules, qHTS assay (AID 1346980); details: CHO-K1 caspase-3/7 induction, Caspase-Glo luminescence, 17 h; series mostly up to 92.4 µM; also: nearly all actives have a fitted effect of over 15% in size; also: potency is read from the fitted curve at half-maximal effect
In short: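 Luminescent Caspase-Glo 3/7 read (30min, room temperature) quantified apoptosis induction. Cells were wild-type CHO-K1, treated with compound for 17hr at 37 C and 5% CO2.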

[4] = biological target: Nuclear receptor subfamily 1 group I member 2 (Homo sapiens) (UniProt O75469); test: Human pregnane X receptor (PXR) small molecule agonists, qHTS assay (AID 1346982); details: PXR-Luc HepG2, CYP3A4 luciferase reporter, 24 h; series mostly up to 92.4 µM; also: nearly all actives have a fitted effect of over 35% in size; also: potency is read from the fitted curve at half-maximal effect
In short: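 We seeded PXR-Luc HepG2 cells in assay medium containing 5% charcoal-stripped FBS, added compounds 5 hr later, incubated 24 hr, and read luminescence with ONE-Glo reagent.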

[5] = biological target: Nuclear receptor subfamily 1 group I member 2 (Rattus norvegicus) (UniProt Q9R1A7); test: Rat pregnane X receptor (rPXR) activation by small molecules, qHTS assay (AID 1346983); details: rPXR luciferase reporter cells, One-Glo luminescence, 24 h; max activation: stronger effect = higher value; also: nearly all actives have a fitted effect of over 20% in size
Nuclear receptor subfamily 1 group I member 2 (Rattus norvegicus), sequence (Q9R1A7 whole entry, looked up): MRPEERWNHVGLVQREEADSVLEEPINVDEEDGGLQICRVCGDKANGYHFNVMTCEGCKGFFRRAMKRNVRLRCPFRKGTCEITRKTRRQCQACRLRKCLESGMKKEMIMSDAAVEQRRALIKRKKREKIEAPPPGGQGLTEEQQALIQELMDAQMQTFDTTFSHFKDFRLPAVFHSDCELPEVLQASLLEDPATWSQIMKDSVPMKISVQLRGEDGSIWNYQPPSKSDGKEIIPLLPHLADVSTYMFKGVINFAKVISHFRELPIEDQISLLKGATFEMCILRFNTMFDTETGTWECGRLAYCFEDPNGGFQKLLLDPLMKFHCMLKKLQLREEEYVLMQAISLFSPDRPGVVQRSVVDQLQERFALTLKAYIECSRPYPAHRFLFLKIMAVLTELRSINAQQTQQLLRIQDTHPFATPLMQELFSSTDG
In short: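 Luminescent readout (One-Glo luciferase, 30 min room temperature) followed 24 hr compound treatment at 37 C of rPXR cells plated 2,000 per well and preincubated 5hr; qHTS format with compounds delivered in DMSO.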

[6] = biological target: Nuclear receptor subfamily 1 group I member 2 (Homo sapiens) (UniProt O75469); test: CYP3A4 induction through human pregnane X receptor (PXR) by small molecules, qHTS assay (AID 1346984); details: DPX-2 HepG2 PXR, CYP3A4-luciferin luminescence, 24 h; series mostly up to 46.1 µM; also: nearly all actives have a fitted effect of over 40% in size; also: potency is read from the fitted curve at half-maximal effect
In short: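 qHTS, concentration-response format: HepG2 DPX-2 line, PXR/CYP3A4-luc. Exposure 24 h, 37C. Substrate Luciferin-IPA 3uM final, 3 h. Detection One-Glo, 30 min RT.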

[7] = biological target: Nuclear receptor subfamily 1 group I member 2 (Homo sapiens) (UniProt O75469); test: Human pregnane X receptor (PXR) activation by small molecules, qHTS assay (AID 1346985); details: DPX-2 HepG2 CYP3A4-luciferase, 24 h; series mostly up to 38.3 µM; also: nearly all actives have a fitted effect of over 40% in size; also: potency is read from the fitted curve at half-maximal effect
In short: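 DPX-2 cells (HepG2 co-transfected with a PXR response element and a CYP3A4-promoter luciferase construct) were seeded at 2,000 per well, rested 5 hr at 37C, then exposed to DMSO-dissolved compounds for 24 hr. Activation was read as luciferase luminescence.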

[8] = biological target: Cytochrome P450 2D6 (Homo sapiens) (UniProt P10635); test: Cytochrome P450 Family 2 Subfamily D Member 6 (CYP2D6) small molecule antagonists: luciferase reporter qHTS assay (AID 1671196); details: P450-Glo CYP2D6 enzyme assay, luciferin luminescence, 1 h; series mostly up to 115 µM; also: nearly all actives have a fitted effect of over 50% in size; also: potency is read from the fitted curve at half-maximal effect
Cytochrome P450 2D6 (Homo sapiens), sequence (P10635 whole entry, looked up): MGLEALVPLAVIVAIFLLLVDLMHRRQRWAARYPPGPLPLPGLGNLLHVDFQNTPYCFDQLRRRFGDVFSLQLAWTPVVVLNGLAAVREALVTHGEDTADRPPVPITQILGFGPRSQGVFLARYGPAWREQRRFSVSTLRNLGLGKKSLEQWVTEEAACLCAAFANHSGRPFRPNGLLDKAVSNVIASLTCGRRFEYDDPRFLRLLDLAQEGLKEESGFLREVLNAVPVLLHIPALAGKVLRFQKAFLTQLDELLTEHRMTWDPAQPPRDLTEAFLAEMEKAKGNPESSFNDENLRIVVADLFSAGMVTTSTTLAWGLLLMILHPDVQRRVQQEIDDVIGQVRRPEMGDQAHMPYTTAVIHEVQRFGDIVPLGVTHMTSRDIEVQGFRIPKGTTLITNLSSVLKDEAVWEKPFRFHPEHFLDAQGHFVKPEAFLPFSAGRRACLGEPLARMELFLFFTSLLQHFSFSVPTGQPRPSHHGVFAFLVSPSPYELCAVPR
In short: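 Luminescence (RLU), read 20 min after detection reagent, indicated CYP2D6 conversion of proluciferin to luciferin during a 1 h NADPH-dependent reaction at room temperature.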

[9] = Caspase-3/7 induction in HepG2 cells by small molecules, qHTS cell viability counter screen (AID 1346981); details: CellTiter-Fluor fluorescence, 17 h; series mostly up to 92.4 µM; also: nearly all actives have a fitted effect of over 30% in size; also: potency is read from the fitted curve at half-maximal effect
In short: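 Multiplexed with the caspase-3/7 assay: HepG2 cells, 16 hr compound treatment, CellTiter-Fluor viability detection by fluorescence.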

[10] = Caspase-3/7 induction in HepG2 cells by small molecules, qHTS assay (AID 1346978); details: HepG2 caspase-3/7 activation, Caspase-Glo luminescence, 17 h; series mostly up to 92.4 µM; also: nearly all actives have a fitted effect of over 15% in size
In short: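 Caspase-3/7 induction was measured by Caspase-Glo 3/7 luminescence (30 min, room temperature) after a 17 hr compound exposure of wild-type HepG2 cells seeded at 2,000 per well and pre-incubated 5 hr.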
% is scaled to controls: 0 for no effect and ±100 for the full control effect.

CCCCCCCCCCC=O
inactive: Potency [1] | Potency [2] | Potency [3] | Potency [4]

O=C(N/N=C/c1ccccc1O)c1ccncc1
active: Potency [2] 7.5 µM | Potency [8] 27.5 µM
inactive: Potency [1] | Potency [3] | Potency [4] | max activation [5] -3.33% | Potency [6] | Potency [7]

O=[N+]([O-])c1cc([N+](=O)[O-])c2ccc(S(=O)(=O)O)cc2c1O
active: Potency [1] 27.1 µM | Potency [2] 21.6 µM | Potency [9] 24.2 µM

CCCCCCCCCCCCCCCC[N+](C)(C)CCN(Cc1ccc(OC)cc1)c1ncccn1
active: Potency [1] 29.8 µM | Potency [2] 26.6 µM
inactive: Potency [4] | max activation [5] -2.3% | Potency [6] | Potency [7]

CCCCCCCC/C=C\CCCCCCCCOCCO
inactive: Potency [3] | Potency [8]
active: Potency [1] 15.9 µM | Potency [2] 35.5 µM | Potency [9] 35.5 µM | Potency [4] 3.98 µM

CNCc1cc(F)ccc1Oc1ccc(Cl)c(Cl)c1
inactive: Potency [3] | Potency [4]
active: Potency [1] 61.1 µM | Potency [2] 61.1 µM | Potency [8] 1.78 µM

COc1c(C)c2c(c(O)c1C/C=C(\C)CCC(=O)O)C(=O)OC2
inactive: Potency [1] | Potency [3] | Potency [4] | max activation [5] -5.38% | Potency [6] | Potency [7] | Potency [8]
active: Potency [2] 1.19 µM

CN1CCN(CCC(=O)N2c3ccccc3Sc3ccc(C(F)(F)F)cc32)CC1
inactive: Potency [4] | max activation [5] -0.926%
active: Potency [1] 26.6 µM | Potency [2] 23.7 µM | Potency [9] 29.8 µM | Potency [6] 14.1 µM | Potency [7] 15.8 µM | Potency [8] 0.155 µM

C1CCCC1
inactive: Potency [1] | Potency [2] | Potency [3] | Potency [9] | Potency [4]
active: Potency [8] 34.8 µM

Oc1ccc(Cl)cc1Sc1cc(Cl)ccc1O
inactive: Potency [3]
active: Potency [1] 15.3 µM | Potency [2] 30.6 µM | Potency [9] 38.5 µM | Potency [4] 27.3 µM

CC(NN)c1ccccc1 (stereo not drawn)
inactive: activity change, negative = cytotoxicity [1] 0.166% [at 19 µM] | activity change, negative = cytotoxicity [2] 6.27% [at 19 µM] | activity change, negative = cytotoxicity [9] 2.61% [at 19 µM] | activation [4] 7.91% [at 19 µM]

Fc1ccc(C(c2ccc(F)cc2)N2CCN(C/C=C/c3ccccc3)CC2)cc1
active: Potency [1] 29.8 µM | Potency [2] 33.5 µM
inactive: Potency [3]

CCCCCCCC/C=C/CCCCCCCC1=NCCN1CCO
active: Potency [1] 68.6 µM | Potency [2] 54.5 µM | Potency [9] 54.5 µM | Potency [8] 5.03 µM

CCCCCCCCCCCCCCCCCC[N+](C)(C)Cc1ccccc1
inactive: Potency [3]
active: Potency [1] 11 µM | Potency [2] 4.9 µM | Potency [9] 55 µM | Potency [4] 1.55 µM | Potency [8] 0.18 µM

CN(C/C=C/C#CC(C)(C)C)Cc1cccc2ccccc12
active: Potency [8] 0.275 µM
inactive: Potency [1] | Potency [2] | Potency [3] | Potency [9] | max activation [5] 0.136%

CCCCCCCCCCCC[N+](C)(C)CCCCCCCCCCCC
active: Potency [1] 27.3 µM | Potency [2] 17.2 µM | Potency [9] 27.3 µM | Potency [8] 20 µM
inactive: Potency [3] | Potency [4]

O=c1c(-c2ccccc2)c1-c1ccccc1
inactive: max activation [5] -15.6% | Potency [6] | Potency [7]
active: Potency [1] 26.6 µM | Potency [2] 16.8 µM | Potency [4] 11.9 µM

O=C(Oc1cccc2cccnc12)c1ccccc1
inactive: Potency [3] | max activation [5] -3.5% | Potency [6] | Potency [7] | Potency [8]
active: Potency [1] 3.35 µM | Potency [2] 7.5 µM

COc1cc(-c2nc(NC(=O)c3cc4cc(C)cc(C)c4n3CC(=O)O)sc2CCC2CCCCC2)c(OC)cc1Cl
active: Potency [1] 31.5 µM | Potency [2] 19.9 µM | Potency [3] 56 µM | Potency [4] 28.1 µM
inactive: Potency [8]

CC(C)(C)C(=O)OCOC(=O)[C@@H]1N2C(=O)[C@@H](NC(=O)[C@H](N)c3ccccc3)[C@H]2SC1(C)C
inactive: Potency [1] | Potency [2] | Potency [3] | Potency [9] | max activation [5] -1.52% | Potency [6] | Potency [7] | Potency [8]

Oc1ccc(C2(c3ccc(O)cc3)CC3CC2C2CCCC32)cc1 (stereo not drawn)
inactive: Potency [3] | Potency [8]
active: Potency [1] 58.7 µM | Potency [2] 46.6 µM

CC(C)(C)CC(C)(C)c1ccc(O)c(Cc2ccc(Cl)cc2Cl)c1
inactive: max activation [5] -0.0398% | Potency [6]
active: Potency [1] 18.8 µM | Potency [2] 18.8 µM | Potency [3] 21.1 µM | Potency [9] 29.8 µM | Potency [4] 2.37 µM

NC(=O)N1C(=O)C(C(=O)c2cc(Cl)cs2)c2cc(F)c(Cl)cc21 (stereo not drawn)
active: Potency [1] 54.5 µM | Potency [2] 61.1 µM | Potency [9] 54.5 µM
inactive: Potency [3]

Cc1ccc(O)c2ncccc12
active: Potency [1] 5.96 µM | Potency [2] 5.31 µM | Potency [4] 3.35 µM
inactive: Potency [3] | Potency [9] | max activation [5] -0.8% | Potency [6] | Potency [7] | Potency [8]

O=c1[nH]cnc2nc[nH]c12
inactive: Potency [1] | Potency [10] | Potency [4] | max activation [5] -3.71% | Potency [6] | Potency [7] | Potency [8]

Cc1onc(-c2ccccc2Cl)c1C(=O)N[C@@H]1C(=O)N2[C@@H]1SC(C)(C)[C@@H]2C(=O)O
inactive: Potency [10] | Potency [2] | Potency [3] | Potency [9]

O=Cc1cc(O)ccc1Br
inactive: Potency [10] | Potency [2] | Potency [3] | Potency [9]

CCCCc1oc2ccc(NS(C)(=O)=O)cc2c1C(=O)c1ccc(OCCCN(CCCC)CCCC)cc1
active: Potency [1] 18.8 µM | Potency [2] 16.8 µM | Potency [8] 11 µM

CCCCN(CCCC)C(=O)N(CCCC)CCCC
inactive: Potency [10] | Potency [2] | Potency [3] | Potency [9] | Potency [4]

COc1cccc(N)c1
inactive: Potency [10] | Potency [3]
active: Potency [2] 24.5 µM

COCCCC/C(=N\OCCN)c1ccc(C(F)(F)F)cc1
inactive: Potency [10] | Potency [2] | Potency [3] | Potency [9]
